{"source": "the supplement of paper PMC7695840", "key": {"[1]": {"tested_on": "Staphylococcus aureus MW2 delta-mecA (mecA-)", "test": "normalized GFP fluorescence (growth of mecA- strain) (fraction of control range); higher = more growth of mecA- strain", "settings": "compound concentration: 150 uM; cefoxitin: subinhibitory; fluorescent label: GFP", "method_in_brief": "(§1)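 Fluorescence from DsRed (540/590) and GFP (485/520) was recorded after 20 h of static growth at 37 °C and 90% humidity. The wells held a 1:1 mix of pre-induced S. aureus MW2 cells, gene-bearing with DsRed and gene-deleted with GFP, in LB with a daily-set subinhibitory antibiotic dose, dispensed at 5 µL/well onto 150 μM compound (1.5% DMSO) in 1536-well plates, single replicate. Each channel was scaled per plate between single-strain control medians, excluding plates with high untreated ratios and rows with DsRed/GFP >10.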"}, "[2]": {"tested_on": "Staphylococcus aureus MW2 (mecA+)", "test": "normalized DsRed fluorescence (growth of mecA+ strain) (fraction of control range); higher = more growth of mecA+ strain", "settings": "compound concentration: 150 uM; cefoxitin: subinhibitory; fluorescent label: DsRed", "method_in_brief": "as §1"}}, "data": [{"smiles": "C=C1C[C@@H]2[C@H](CC[C@]3(C)C(=O)CC[C@@H]23)[C@@]2(C)C=CC(=O)C=C12", "note": "[Exemestane]", "values": [{"measurement": "normalized GFP fluorescence", "setting": "[1]", "value": 0.367}, {"measurement": "normalized DsRed fluorescence", "setting": "[2]", "value": 0.545}]}, {"smiles": "C[N+]1(C)[C@@H]2CC[C@H]1C[C@@H](OC(=O)C(CO)c1ccccc1)C2", "note": "(some centres undefined)", "values": [{"measurement": "normalized GFP fluorescence", "setting": "[1]", "value": 0.479}, {"measurement": "normalized DsRed fluorescence", "setting": "[2]", "value": 0.574}]}, {"smiles": "C[C@]12CC[C@@H]3c4ccc(OC(=O)N(CCCl)CCCl)cc4CC[C@H]3[C@@H]1CC[C@@H]2O", "values": [{"measurement": "normalized GFP fluorescence", "setting": "[1]", "value": 0.117}, {"measurement": "normalized DsRed fluorescence", "setting": "[2]", "value": 0.515}]}, {"smiles": "CC1(C)C(C=C(Cl)Cl)C1C(=O)OCc1cccc(Oc2ccccc2)c1", "note": "(centres undefined)", "values": [{"measurement": "normalized GFP fluorescence", "setting": "[1]", "value": 0.134}, {"measurement": "normalized DsRed fluorescence", "setting": "[2]", "value": 0.704}]}, {"smiles": "C[N+]1([O-])[C@@H]2CC[C@H]1C[C@@H](OC(=O)C(CO)c1ccccc1)C2", "note": "(some centres undefined)", "values": [{"measurement": "normalized GFP fluorescence", "setting": "[1]", "value": 0.483}, {"measurement": "normalized DsRed fluorescence", "setting": "[2]", "value": 1.24}]}, {"smiles": "CC(C)CC(N(C)C)C1(c2ccc(Cl)cc2)CCC1", "note": "(centres undefined)", "values": [{"measurement": "normalized GFP fluorescence", "setting": "[1]", "value": 0.0915}]}, {"smiles": "Cc1ccc(-c2nc3ccc(C)cn3c2CC(=O)N(C)C)cc1", "values": [{"measurement": "normalized GFP fluorescence", "setting": "[1]", "value": 0.38}, {"measurement": "normalized DsRed fluorescence", "setting": "[2]", "value": 0.527}]}, {"smiles": "CCN(C)C(=O)Oc1cccc([C@H](C)N(C)C)c1", "values": [{"measurement": "normalized GFP fluorescence", "setting": "[1]", "value": 0.23}, {"measurement": "normalized DsRed fluorescence", "setting": "[2]", "value": 0.742}]}, {"smiles": "CN1CCN(C(=O)O[C@H]2c3nccnc3C(=O)N2c2ccc(Cl)cn2)CC1", "values": [{"measurement": "normalized GFP fluorescence", "setting": "[1]", "value": 0.334}, {"measurement": "normalized DsRed fluorescence", "setting": "[2]", "value": 0.793}]}, {"smiles": "NCC(CC(=O)O)c1ccc(Cl)cc1", "note": "(centres undefined)", "values": [{"measurement": "normalized GFP fluorescence", "setting": "[1]", "value": 0.683}, {"measurement": "normalized DsRed fluorescence", "setting": "[2]", "value": 0.941}]}, {"smiles": "CC(NC(C)(C)C)C(=O)c1cccc(Cl)c1", "note": "(centres undefined)", "values": [{"measurement": "normalized GFP fluorescence", "setting": "[1]", "value": 0.332}, {"measurement": "normalized DsRed fluorescence", "setting": "[2]", "value": 0.882}]}, {"smiles": "Cl[C@H]1[C@H](Cl)[C@@H](Cl)[C@@H](Cl)[C@H](Cl)[C@H]1Cl", "values": [{"measurement": "normalized GFP fluorescence", "setting": "[1]", "value": 0.612}, {"measurement": "normalized DsRed fluorescence", "setting": "[2]", "value": 0.538}]}, {"smiles": "COP(=O)(OC)C(O)C(Cl)(Cl)Cl", "note": "(centres undefined)", "values": [{"measurement": "normalized GFP fluorescence", "setting": "[1]", "value": 0.2}, {"measurement": "normalized DsRed fluorescence", "setting": "[2]", "value": 0.658}]}, {"smiles": "CCOC(=O)c1cncn1C(C)c1ccccc1", "note": "(centres undefined)", "values": [{"measurement": "normalized GFP fluorescence", "setting": "[1]", "value": 0.248}, {"measurement": "normalized DsRed fluorescence", "setting": "[2]", "value": 0.732}]}, {"smiles": "CC[C@@H](CO)NC(=O)[C@@H]1C=C2c3cccc4c3c(cn4C)C[C@H]2N(C)C1", "values": [{"measurement": "normalized GFP fluorescence", "setting": "[1]", "value": 0.269}, {"measurement": "normalized DsRed fluorescence", "setting": "[2]", "value": 0.713}]}, {"smiles": "C#CCN(C)[C@H](C)Cc1ccccc1", "values": [{"measurement": "normalized GFP fluorescence", "setting": "[1]", "value": 0.853}, {"measurement": "normalized DsRed fluorescence", "setting": "[2]", "value": 0.547}]}, {"smiles": "COc1ccc(C(CN(C)C)C2(O)CCCCC2)cc1", "note": "(centres undefined)", "values": [{"measurement": "normalized GFP fluorescence", "setting": "[1]", "value": 0.6}, {"measurement": "normalized DsRed fluorescence", "setting": "[2]", "value": 0.623}]}, {"smiles": "Cc1cccc([C@H](C)c2c[nH]cn2)c1C", "note": "[Dexmedetomidine]", "values": [{"measurement": "normalized GFP fluorescence", "setting": "[1]", "value": 0.289}, {"measurement": "normalized DsRed fluorescence", "setting": "[2]", "value": 0.702}]}, {"smiles": "Oc1ccc2c3c1O[C@H]1[C@@H](O)CC[C@@]4(O)[C@@H](C2)N(CC2CCC2)CC[C@]314", "values": [{"measurement": "normalized GFP fluorescence", "setting": "[1]", "value": 0.717}, {"measurement": "normalized DsRed fluorescence", "setting": "[2]", "value": 0.715}]}, {"smiles": "Cc1c(N)nc(C(CC(N)=O)NCC(N)C(N)=O)nc1C(=O)NC(C(=O)NC(C)C(O)C(C)C(=O)NC(C(=O)NCCc1nc(-c2nc(C(=O)NCCC[S+](C)C)cs2)cs1)C(C)O)C(O[C@@H]1O[C@@H](CO)[C@@H](O)[C@H](O)[C@@H]1O[C@H]1O[C@H](CO)[C@@H](O)[C@H](OC(N)=O)[C@@H]1O)c1cnc[nH]1", "note": "(some centres undefined)", "values": [{"measurement": "normalized GFP fluorescence", "setting": "[1]", "value": 0.114}, {"measurement": "normalized DsRed fluorescence", "setting": "[2]", "value": 0.862}]}, {"smiles": "CCC(COC(=O)c1cc(OC)c(OC)c(OC)c1)(c1ccccc1)N(C)C", "note": "(centres undefined) [Trimebutine]", "values": [{"measurement": "normalized GFP fluorescence", "setting": "[1]", "value": 0.293}, {"measurement": "normalized DsRed fluorescence", "setting": "[2]", "value": 0.646}]}, {"smiles": "CC[C@@H](C(N)=O)N1CCCC1=O", "values": [{"measurement": "normalized GFP fluorescence", "setting": "[1]", "value": 0.416}, {"measurement": "normalized DsRed fluorescence", "setting": "[2]", "value": 1.14}]}, {"smiles": "CN1C(=O)C(O)N=C(c2ccccc2)c2cc(Cl)ccc21", "note": "(centres undefined)", "values": [{"measurement": "normalized GFP fluorescence", "setting": "[1]", "value": 0.205}, {"measurement": "normalized DsRed fluorescence", "setting": "[2]", "value": 0.691}]}, {"smiles": "CC(C)c1cccc(C(C)C)c1O", "values": [{"measurement": "normalized GFP fluorescence", "setting": "[1]", "value": 0.257}, {"measurement": "normalized DsRed fluorescence", "setting": "[2]", "value": 0.882}]}, {"smiles": "C[N+]12CCC(CC1)C(OC(=O)C(O)(c1ccccc1)c1ccccc1)C2", "note": "(centres undefined)", "values": [{"measurement": "normalized GFP fluorescence", "setting": "[1]", "value": 0.468}, {"measurement": "normalized DsRed fluorescence", "setting": "[2]", "value": 0.579}]}, {"smiles": "CN1C(=O)CCS(=O)(=O)C1c1ccc(Cl)cc1", "note": "(centres undefined)", "values": [{"measurement": "normalized GFP fluorescence", "setting": "[1]", "value": 0.212}, {"measurement": "normalized DsRed fluorescence", "setting": "[2]", "value": 0.676}]}, {"smiles": "CN1C[C@H](C(=O)N[C@]2(C)O[C@@]3(O)[C@@H]4CCCN4C(=O)[C@H](Cc4ccccc4)N3C2=O)C[C@@H]2c3cccc4[nH]cc(c34)C[C@H]21", "values": [{"measurement": "normalized GFP fluorescence", "setting": "[1]", "value": 0.246}, {"measurement": "normalized DsRed fluorescence", "setting": "[2]", "value": 0.753}]}, {"smiles": "Oc1cccc2cccnc12", "values": [{"measurement": "normalized GFP fluorescence", "setting": "[1]", "value": 0.00976}, {"measurement": "normalized DsRed fluorescence", "setting": "[2]", "value": 0.0478}]}, {"smiles": "O=P1(NCCCl)OCCCN1CCCl", "note": "(centres undefined)", "values": [{"measurement": "normalized GFP fluorescence", "setting": "[1]", "value": 0.399}, {"measurement": "normalized DsRed fluorescence", "setting": "[2]", "value": 0.711}]}, {"smiles": "CN1[C@@H]2C[C@@H](OC(=O)[C@H](CO)c3ccccc3)C[C@H]1[C@@H]1O[C@@H]12", "values": [{"measurement": "normalized GFP fluorescence", "setting": "[1]", "value": 0.83}, {"measurement": "normalized DsRed fluorescence", "setting": "[2]", "value": 0.7}]}]}
